Values joined by “and” are separate entries in the source; they are usually repeats but may differ in a detail not shown here. Equal values may be shown once. Results filed as inconclusive are left out. Some compounds were tested as several samples or in several runs, with calls that do not always agree. Active and inactive are the calls of the source. How the source made its calls: active means hit-call score of the fitted dose curve at least 0.9, where 1 is the maximum; inconclusive means response in the unintended direction; inactive means score below 0.9.

The nature of assay [1]: ATG_XTT_Cytotoxicity: Cytotoxicity Assessment in the Attagene TRANS-FACTORIAL HepG2 Assay (AID 2283584). In outline: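 HepG2 cells transiently transfected with GAL4-UAS multiple reporter units, dosed 24 h; cytotoxicity read by XTT as loss of signal versus DMSO baseline.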
Assay [2] can be described thus: TOX21_p53_BLA_p2_viability: Viability Assessment in the Tox21 HCT-116 p53 Agonism Beta-lactamase Assay, Phase 2 (AID 2283591).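 Further: actives lower the ATP signal meaning cytotoxicity.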 Summed up:
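Cytotoxicity readout: CellTiter-Glo ATP luminescence, 30 min at room temperature, after the beta-lactamase read. Cells were HCT116 exposed 16 h at 37C to compounds pin-transferred at 217-fold dilution from DMSO stocks.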

The target of assay [3] is Cellular tumor antigen p53 (Homo sapiens) (UniProt P04637). Put plainly: TOX21_p53_BLA_p2_ratio: Tox21 HCT-116 p53 Agonism Beta-lactamase Assay, Ratio, Phase 2 (AID 2283592). Summed up:
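First, HCT116 reporter cells settle for 5 h at 37C. Next, DMSO compound solutions are pinned in (217-fold dilution) and left 16 h. Finally, CCF4-AM substrate is loaded 2 h at room temperature and the 460/530 nm ratio read.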

The target is the same in assay [4]. The assay can be described thus: TOX21_p53_BLA_p3_ratio: Tox21 HCT-116 p53 Agonism Beta-lactamase Assay, Ratio, Phase 3 (AID 2283596). Summed up:
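Cells were seeded at 4000/well, rested 5 h at 37C, then dosed with DMSO compound solutions (217-fold dilution) for 16 h. CCF4-AM substrate was loaded for 2 h at room temperature, and the 460/530 nm emission ratio was fitted for gain of signal versus DMSO.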

A short description of assay [5]: TOX21_p53_BLA_p5_viability: Viability Assessment in the Tox21 HCT-116 p53 Agonism Beta-lactamase Assay, Phase 5 (AID 2283600). In outline:
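Decreased CellTiter-Glo luminescence denotes lost viability. Exposure: 16 h at 37C, 5% CO2, with compounds from DMSO stocks diluted 217-fold in wells of 4000 cells.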

Assay [6] deals with Cellular tumor antigen p53 (Homo sapiens) (UniProt P04637). Put plainly: TOX21_p53_BLA_p4_ratio: Tox21 HCT-116 p53 Agonism Beta-lactamase Assay, Ratio, Phase 4 (AID 2283601). In outline: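 Signal is the blue/green (460nm/530nm) ratio of cleaved versus uncleaved CCF4-AM substrate, read after 2 h substrate loading. Cells were HCT116 carrying the p53-responsive beta-lactamase reporter, dosed 16 h at 37C, 5% CO2; CellTiter-Glo measured in parallel.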

Assay [7] can be described thus: TOX21_p53_BLA_p4_viability: Viability Assessment in the Tox21 HCT-116 p53 Agonism Beta-lactamase Assay, Phase 4 (AID 2283597).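 Further: hits lower the luminescence signal meaning cytotoxicity.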 In outline:
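4000 HCT116 cells per well; 5 h attachment; compounds from DMSO, 217-fold dilution; 16 h at 37C. Then CCF4-AM, 2 h RT, followed by CellTiter-Glo, 30 min RT, luminescence. Decrease = cytotoxicity.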

The target of assay [8] is Cellular tumor antigen p53 (Homo sapiens) (UniProt P04637). Put plainly: TOX21_p53_BLA_p5_ratio: Tox21 HCT-116 p53 Agonism Beta-lactamase Assay, Ratio, Phase 5 (AID 2283599). Summed up:
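Beta-lactamase reporter ratio (blue 460 nm over green 530 nm, 405 nm excitation) after 2 h CCF4-AM loading, in HCT-116 cells exposed 16 h at 37 C to compounds pinned at 217-fold dilution. Increases relative to DMSO baseline scored.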

Assay [9] in a line: TOX21_p53_BLA_p3_viability: Viability Assessment in the Tox21 HCT-116 p53 Agonism Beta-lactamase Assay, Phase 3 (AID 2283593).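 Further: cells exposed to compound for 16 h before reading.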 Summed up: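 Cellular ATP was quantified by CellTiter-Glo luminescence, read after 30 min at room temperature. Beforehand, HCT116 cells (4000/well) received compound 5 h post-seeding, 217-fold diluted from DMSO, then incubated 16 h at 37C.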

Cellular tumor antigen p53 (Homo sapiens), sequence (P04637 whole entry, looked up): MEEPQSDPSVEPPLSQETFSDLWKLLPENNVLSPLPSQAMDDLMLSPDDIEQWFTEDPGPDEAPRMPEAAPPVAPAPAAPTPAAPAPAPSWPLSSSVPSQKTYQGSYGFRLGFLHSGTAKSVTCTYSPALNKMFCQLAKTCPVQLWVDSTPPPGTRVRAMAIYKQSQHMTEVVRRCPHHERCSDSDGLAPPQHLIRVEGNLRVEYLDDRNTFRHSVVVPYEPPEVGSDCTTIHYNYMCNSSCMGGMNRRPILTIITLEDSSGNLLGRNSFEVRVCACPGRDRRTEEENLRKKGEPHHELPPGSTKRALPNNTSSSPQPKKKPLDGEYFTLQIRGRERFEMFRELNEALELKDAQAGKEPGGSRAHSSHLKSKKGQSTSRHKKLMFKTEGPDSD

For the molecule `CCC(Cc1ccccc1)(C(=O)c1ccc(N2CCOCC2)cc1)N(C)C` (configuration not stated), the molecule was classed as inactive in assay [1], in [2], in [3], in [4], in assay [5] and in assay [6].
For the molecule `O=c1n(CCO)c(=O)n(CCO)c(=O)n1CCO`, the molecule was classed as inactive in [1], in assay [2], in [4], in [7], in [8] and in assay [5]. Further, in [6], the outcome was inactive.
Regarding `CN(C)CCCN(C)C`, the outcome in assay [1], in assay [2], in assay [3], in assay [4], in assay [8] and in assay [5] was inactive. Also, in [6], the result was inactive.
In the case of `CC(C)COC(=O)C=Cc1ccccc1`, the call in assay [1], in [2], in [3], in [4], in [8] and in [5] was inactive. Moreover, the result in assay [6] was inactive.
As to `CCCCCCCCCCCCCCCC[N+](C)(C)CC`, the outcome in assay [1] and in assay [3] was inactive. For the same molecule, the AC50 in assay [3] was 63.3 µM (active); in [9], 65.4 µM (active) and 35.3 µM (active); in assay [4] it was 44.5 µM (active) and 30.8 µM (active); in assay [7], 73.7 µM (active) and 30.9 µM (active); in [8], 71.2 µM (active) and 24.6 µM (active); in assay [5], 74.8 µM (active) and 18.2 µM (active). Also, in [6], the AC50 was 70.4 µM (active).
Regarding `CC(C)(C)c1ccc(OC(=O)c2ccccc2O)cc1`, the outcome in assay [1], in assay [2], in assay [3], in [7] and in assay [6] was inactive.
For the molecule `C=CC(=O)OCCC(=O)O`, the outcome in assay [1], in [2], in assay [3], in assay [4] and in [6] was inactive.
For `CC=CC(=O)N(CC)c1ccccc1C`, the call in assay [1], in [2], in [3], in assay [4], in assay [8] and in assay [6] was inactive.
Consider `Nc1ncn([C@@H]2O[C@H](CO)[C@@H](O)[C@H]2O)c(=O)n1`, for which the call in [1], in [3], in assay [9], in assay [4] and in [5] was inactive. Also, the AC50 is 1.06 µM (active) in assay [3]; 13.4 µM (active) in assay [4]; 3.88 µM (active) and 6.69 µM (active) in assay [8]; 13.6 µM (active) and 6.66 µM (active) in assay [6].
Turning to `NC(=O)N=NC(N)=O`, the result in assay [1], in assay [2], in assay [3], in assay [7], in assay [5] and in [6] was inactive.
On to `[Cl][Nd]([Cl])[Cl]`, for which the call in assay [1], in assay [2], in assay [9], in [7] and in [8] was inactive.
Regarding `CC(=O)OCC(=O)[C@@]12N=C(C)O[C@@H]1C[C@H]1[C@@H]3CCC4=CC(=O)C=C[C@]4(C)[C@H]3[C@@H](O)C[C@@]12C`, the call in assay [1], in [2], in assay [3], in assay [7], in assay [5] and in [6] was inactive.
For `CC(C)CCCC(C)CC=O` (configuration not stated), the call in assay [1], in assay [2], in assay [3], in assay [8] and in assay [5] was inactive.
Take `O=C(OCC1CCC2OC2C1)C1CCC2OC2C1` (configuration not stated): the molecule was classed as inactive in assay [1], in assay [2], in [3], in assay [4], in assay [7] and in assay [8]. The result in [5] was inactive.
In the case of `O=C1CCCC1`, the molecule was classed as inactive in assay [1], in [2], in assay [3], in assay [4], in assay [7] and in [8]. For the same molecule, the molecule was classed as inactive in [5] and in assay [6].
For `CC(=O)Oc1ccc(C(C)=O)cc1`, the result in [1], in assay [2], in [9], in [4], in [8] and in [5] was inactive. Moreover, the outcome in [6] was inactive.
Consider `O=C(C(Cl)Cl)N1CCOC12CCCCC2`, for which the molecule was classed as inactive in assay [1], in assay [2] and in assay [4].
`O=c1[nH]c(=O)c2[nH]c(=O)[nH]c2[nH]1`: the outcome in assay [1], in assay [2], in [3] and in assay [6] was inactive.
In the case of `CC(CC=O)c1ccccc1` (configuration not stated), the call in [1], in assay [2], in [9], in assay [4] and in assay [5] was inactive.
In the case of `CC(=O)[C@H]1[C@H](C#N)C[C@H]2[C@@H]3CC=C4C[C@@H](O)CC[C@]4(C)[C@H]3CC[C@@]21C`, the result in assay [1], in assay [2], in assay [8], in assay [5] and in assay [6] was inactive.
In the case of `N#[N+]c1ccc2c(S(=O)(=O)[O-])cccc2c1O`, the call in assay [1], in [2], in [3], in assay [4], in assay [7] and in [5] was inactive. Besides, the result in [6] was inactive.
As to `CCc1ccc2c(c1)C(=O)c1ccccc1C2=O`, the molecule was called inactive in [1], in assay [2], in assay [9] and in assay [5].
On to `C=C(C)C(=O)OCC(C)C`, for which the call in [1], in assay [2], in assay [9], in assay [4], in assay [8] and in assay [6] was inactive.
Regarding `CCCCCC/C=C\CCCCCCCC(=O)O`, the result in assay [1], in assay [2], in assay [4], in assay [5] and in assay [6] was inactive. In [9], the AC50 is 76.5 µM (active).
Take `Cc1ccc2c(c1)C(=O)c1ccccc1C2=O`: the call in [1], in assay [3], in [9], in assay [4], in assay [8] and in assay [5] was inactive.
`CC(C)C1=CC2=CC[C@@H]3[C@](C)(CCC[C@@]3(C)C(=O)O)[C@H]2CC1`: the call in [1], in assay [3], in assay [9], in [4], in assay [7] and in assay [8] was inactive. In addition, the molecule was called inactive in [5].
On to `COc1cc(NC(=O)CC(C)=O)c(OC)cc1Cl`, for which the result in [1], in assay [3], in assay [9], in assay [4], in [8] and in [5] was inactive. Further, in assay [6], the result was inactive.
Take `C=CCOCC(O)CCl` (configuration not stated): the outcome in assay [1], in assay [3], in assay [9], in assay [8], in assay [5] and in assay [6] was inactive.
Turning to `CNC(=S)N(C)C`, the result in assay [1], in [3], in assay [9], in assay [4], in assay [8] and in [6] was inactive.

These data come from PubChem BioAssay (EPA / NIEHS).
